# Experimental data taken from the OligoGym collection.
# What was measured:
# Assay in all cases: pooled miR-30 sensor sort-seq; sequence = guide strand
# Conditions in all cases: shRNA
# WDR38 = target: WDR38
# WDR34 = target: WDR34
# WDR59 = target: WDR59
# WDR33 = target: WDR33
# WFDC12 = target: WFDC12
# XAGE3 = target: XAGE3
# YARS = target: YARS
# Note: reference of the scale not given here.
sequence,measurement,setting,value
TTCAGTTGGATAAGCAGGCTGC,sensor-assay potency score (higher = more potent),WDR38,-0.0722
TTCTTGAGCTTGGTGCTCCGTG,sensor-assay potency score (higher = more potent),WDR34,-0.384
ATACTTGAGGGAGAGCTGCAGC,sensor-assay potency score (higher = more potent),WDR34,-0.787
TAACACTGTAACACTGGCCCTG,sensor-assay potency score (higher = more potent),WDR59,0.0657
TAACCTGCTCCGCAGAACCTGG,sensor-assay potency score (higher = more potent),WDR59,-1.45
TTGCAGATGGCACACTGCGTGC,sensor-assay potency score (higher = more potent),WDR59,-1.5
TTTATTTTGCATCCAAGCCTGC,sensor-assay potency score (higher = more potent),WDR33,-0.562
TTAGCTTTCATGGTGGATGTGA,sensor-assay potency score (higher = more potent),WDR59,0.497
TTTGACGTCTAGTCTGATCGGC,sensor-assay potency score (higher = more potent),WDR38,1.06
TAGTCTGATCGGCAGCTCCAGA,sensor-assay potency score (higher = more potent),WDR38,-1.14
TTCAGCTCGCTTCTCTCTCAGA,sensor-assay potency score (higher = more potent),WDR59,-0.891
TTAAGCGTGCTCCAGTCCCCAT,sensor-assay potency score (higher = more potent),WDR34,-1.36
TTTGCTTGATCAAAACTGTGGG,sensor-assay potency score (higher = more potent),WDR34,0.652
ATATTTGACGTCTAGTCTGATC,sensor-assay potency score (higher = more potent),WDR38,-0.981
TAGGATTATTCAACATTCCTAT,sensor-assay potency score (higher = more potent),WDR33,-0.157
TAAACTGTCCCTGTGGACCTGG,sensor-assay potency score (higher = more potent),WDR33,-0.115
TGACCGTCTCCACACTCCGTTG,sensor-assay potency score (higher = more potent),WDR38,-1.74
TTGAGGGAGAGCTGCAGCGAAG,sensor-assay potency score (higher = more potent),WDR34,-1.68
TTGACCATGCGGGAATAGCCGG,sensor-assay potency score (higher = more potent),WDR38,-1.06
TTGAACTCCAGACAGTAGACAG,sensor-assay potency score (higher = more potent),WDR34,-1.12
TTACTTTTCCATCGTCTTGATT,sensor-assay potency score (higher = more potent),WDR59,-0.978
TTTCCTGTGTTGCAGTCCCAGA,sensor-assay potency score (higher = more potent),WDR38,-1.04
TTCACCAGCATCTTGACACGAT,sensor-assay potency score (higher = more potent),WDR59,0.208
TTGAGGACCAGAACTACCTTGT,sensor-assay potency score (higher = more potent),WDR33,0.395
TTGCTTGATCAAAACTGTGGGT,sensor-assay potency score (higher = more potent),WDR34,-0.138
TGCTTGATCAAAACTGTGGGTT,sensor-assay potency score (higher = more potent),WDR34,-0.0783
TTTCTGGAGATCAAACAGCTGC,sensor-assay potency score (higher = more potent),WDR34,-0.424
TTGGTGACCCTTCAGGACCCGC,sensor-assay potency score (higher = more potent),WDR38,-1.34
TAGACAACACACAAAGCGCAGC,sensor-assay potency score (higher = more potent),WDR59,-0.806
ATCTGCTGCTGCTCGGTCCAGT,sensor-assay potency score (higher = more potent),WDR34,-0.627
AATTCTTGTTCAGCTCTCGGAT,sensor-assay potency score (higher = more potent),WDR34,-0.793
TGAGCCTGTGAGCAGCATCTGG,sensor-assay potency score (higher = more potent),WDR38,-1.58
TTCACAGGAATCACACACTTGA,sensor-assay potency score (higher = more potent),WFDC12,-0.211
TTGAGTCTCAGCTGCACCCTGA,sensor-assay potency score (higher = more potent),XAGE3,-0.3
TAGTGTGTACTCTTTGCTGAGC,sensor-assay potency score (higher = more potent),YARS,-0.796
ATCTTCTCTACATACAGGCTGT,sensor-assay potency score (higher = more potent),YARS,-0.695
